Results as given in PubChem BioAssay.
“And” between values parts separate entries of the source, which are not always exact repeats. Equal values may be shown once. The source made the active and inactive calls. Unless noted, no stated cut-off is given here; in the data, active means parasite load remaining mostly below about 12% (no sharp cut-off); inactive means mostly above about 10%.

Assays:
[1] = compounds altering viability of human ES cells (AID 493140; call rule not given here;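 further: cells exposed to compounds for four days before counting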); settings: human embryonic stem cell survival screen; stronger effect = higher value
[2] = P. berghei load reduction in hepatocytes – cell-based, HepG2, luciferase luminescence, HepG2 viability, primary screen (AID 624349);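 further: 100% = mean of DMSO negative control wells on the same plate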; settings: P. berghei liver stage in HepG2, luciferase luminescence, concentration not given here; parasite load remaining: stronger effect = lower value; viability: measured here: HepG2 viability without parasites
[3] = Wnt pathway potentiators raising nuclear beta-catenin – imaging, WNT3A-conditioned medium, mouse C2C12, NPC library, primary screen (AID 1117326; in the data active means nuclear beta-catenin stimulation mostly above about 4.2%, no sharp cut-off; inactive means mostly below about 10%; further: reference of the scale not given here); settings: stronger effect = higher value
[4] = stimulators of insulin release from INS-1E, primary screen, cell-based, 5 mM glucose, NPC library (AID 1117329;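 active means compound raises insulin release from rat beta cells at 5 mM glucose, no numeric limit stated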; further: reference of the scale not given here); settings: rat INS-1E insulin secretion, at 10 µM, stronger effect = higher value
[5] = growth inhibition of GSK3B-pretreated HCT116 cells – cell-based, CellTiter-Glo, 0.2 to 20 µM (AID 1117336;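 active means compounds lowering colon cancer cell viability after pretreatment blocking the GSK3B kinase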); settings: HCT116 viability after GSK3B inhibitor, at 20 µM, stronger effect = higher value
[6] = inhibition of endothelial tube formation, primary screen, imaging, VEGF stimulated, CD31 staining, tube area, NPC library (AID 1117340;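 active means compound that reduces growth-factor-driven endothelial tube area in a mixed cell culture, no cutoff stated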); settings: VEGF-stimulated ADSC/ECFC co-culture, at 10 µM, stronger effect = higher value
[7] = GLP1 release stimulators, primary, NCI-H716, NPC library (AID 1117341;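 active means compound raises GLP1 secretion from the human gut endocrine cells, with no numeric limit stated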; further: reference of the scale not given here); settings: NCI-H716 cells, at 10 µM, stronger effect = higher value
[8] = HCT116 colon cancer cell growth inhibition, primary screen, CellTiter-Glo luminescence, NPC library (AID 1117342;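 active means compounds that lower survival of HCT116 colon cancer cells in the luminescence readout, no numeric limit stated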); settings: at 20 µM (top of the series)
[9] = reduced SW480 viability measured with CellTiter-Glo, NPC library, primary (AID 1117343;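 active means compounds that lower viability of the colon cancer cells in the luminescence readout, with no numeric limit stated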); settings: CellTiter-Glo luminescence; at 20 µM (top of the series) unless noted
[10] = NPC library primary testing for decreased DLD-1 cell viability via CellTiter-Glo (AID 1117346;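 active means compounds that lower survival of DLD-1 colon cancer cells in the luminescence readout, no cutoff given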); settings: DLD-1 viability, CellTiter-Glo luminescence; at 20 µM (top of the series)
[11] = viability loss with induced miR-34 in A549 – imaging, A549 dox-inducible miR-34, nuclei and caspase counts, primary screen (AID 1347080;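 active means compounds whose cell count with miR-34 switched on is under 0.7 times the count with it off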); settings: A549 miR-34 inducible, Hoechst nuclei count, 48 h
[12] = MELAS cybrid and Rieske KO viability enhancers – cell-based, MELAS cybrids, Rieske KO mouse fibroblasts, CellTiter-Glo, primary screen (AID 1508586;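 active means mean z-score across replicates of 1.96 or higher in either the MELAS or the Rieske mutant cell line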;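 further: z relative to plate mean and SD of compound and empty wells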); settings: low glucose
[13] = molecular target: NAD(+) hydrolase SARM1 (Homo sapiens) (UniProt Q6SZW1); experiment: blocking NAD cleavage by SARM1 SAM-TIR – cell lysate, NAD-Glo luminescence (AID 1508614;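 active means compound whose remaining NAD level is above about 45 nM, limit read from the data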); settings: SAM-TIR HEK293T lysate NADase, at 1 µM, stronger effect = higher value
[14] = stronger effect = lower value, cell number ratio, induced over uninduced
[15] = measured here: relative caspase fold change +Dox/-Dox
[16] = measured here: total cells with miR-34 induction, stronger effect = lower value
[17] = measured here: total cells without miR-34 induction
[18] = MELAS cybrid survival, CellTiter-Glo 48 h, stronger effect = higher value
[19] = Rieske KO mouse fibroblast survival, CellTiter-Glo 72 h

Chain of NAD(+) hydrolase SARM1 (Homo sapiens) (Q6SZW1 whole entry, looked up): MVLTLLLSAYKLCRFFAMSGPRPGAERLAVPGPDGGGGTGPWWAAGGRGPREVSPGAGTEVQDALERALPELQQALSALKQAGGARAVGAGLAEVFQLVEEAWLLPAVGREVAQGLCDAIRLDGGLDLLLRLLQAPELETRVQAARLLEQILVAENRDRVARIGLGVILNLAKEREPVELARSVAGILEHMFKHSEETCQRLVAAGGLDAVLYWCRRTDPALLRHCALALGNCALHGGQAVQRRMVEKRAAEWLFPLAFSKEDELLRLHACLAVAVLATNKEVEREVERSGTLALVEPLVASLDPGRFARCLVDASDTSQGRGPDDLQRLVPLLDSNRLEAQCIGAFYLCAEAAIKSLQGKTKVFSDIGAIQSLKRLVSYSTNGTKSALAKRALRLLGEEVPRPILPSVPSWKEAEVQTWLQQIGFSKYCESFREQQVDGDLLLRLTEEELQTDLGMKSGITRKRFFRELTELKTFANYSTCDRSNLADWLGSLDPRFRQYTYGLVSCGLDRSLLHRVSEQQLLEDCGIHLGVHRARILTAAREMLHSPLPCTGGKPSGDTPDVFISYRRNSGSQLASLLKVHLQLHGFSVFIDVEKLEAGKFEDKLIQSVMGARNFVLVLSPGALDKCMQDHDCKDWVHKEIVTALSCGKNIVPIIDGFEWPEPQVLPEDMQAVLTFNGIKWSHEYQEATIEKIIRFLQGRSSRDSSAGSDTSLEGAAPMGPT

| Compound | survival [1] | parasite load remaining [2] | viability [2] | nuclear beta-catenin stimulation ([3]; at 10 µM) | nuclear beta-catenin stimulation ([3]; stimulation, at 2 µM) [%] | insulin secretion stimulation [4] | viability decrease [5] | tube area decrease [6] | GLP1 secretion stimulation [7] | inhibition of viability [8] | viability decrease (inhibition) [9] | viability decrease (inhibition) [10] | fold change [11, 14] | fold change [11, 15] | cell count [11, 16] | cell count [11, 17] | z-score [12, 18] | z-score [12, 19] | remaining NAD [13] |
| --- | --- | --- | --- | --- | --- | --- | --- | --- | --- | --- | --- | --- | --- | --- | --- | --- | --- | --- | --- |
| CN(C)CCn1nnnc1SCC1=C(C(=O)O)N2C(=O)[C@@H](NC(=O)Cc3csc(N)n3)[C@H]2SC1 | 7.25 (inactive) | 47.4% (inactive) and 69.6% (inactive) | 114% and 74.2% | -1.2% (inactive) | 1.1 | 2.8% (inactive) | 4.6% (inactive) | -30.8% (inactive) | -3% (inactive) | -8.3% (inactive) | 4.5% (inactive) | -6.8% (inactive) | 0.874 (inactive) | 1.13 | 8320 | 9520 | -0.0188 (inactive) | -0.0723 |  |
| COCC(=O)Nc1c(I)c(C(=O)NCC(O)CO)c(I)c(C(=O)N(C)CC(O)CO)c1I (configuration not stated) | 1.33 (inactive) | 103% (inactive) | 104% | 3% (inactive) | 2.8 | 3.5% (inactive) | -12.6% (inactive) | -13.9% (inactive) | -1.2% (inactive) | -4.47% (inactive) | -13% (inactive) | -7.9% (inactive) | 0.856 (inactive) | 1.69 | 8610 | 10100 | -0.386 (inactive) | -1.03 |  |
| CC(C(=O)O)c1ccc(C(=O)c2ccccc2)s1 (configuration not stated) | 11.3 (inactive) | 86.4% (inactive) and 106% (inactive) | 112% and 75.4% | 0.5% (inactive) | 0.1 | -2% (inactive) | 4.35% (inactive) | 4% (inactive) | -4.7% (inactive) | 7.4% (inactive) | 37.4% (inactive) | 10.6% (inactive) | 0.849 (inactive) | 1.29 | 9200 | 10800 | -0.736 (inactive) | -0.23 |  |
| CCOC(=O)Nc1ccc2c(c1)N(C(=O)CCN1CCOCC1)c1ccccc1S2 | 4.83 (inactive) | 99.9% (inactive) | 97.4% | -0.6% (inactive) | 1.1 | 1.7% (inactive) | -14.2% (inactive) | 4% (inactive) | -2.4% (inactive) | 15.2% (inactive) | 17.8% (inactive) | -16.3% (inactive) | 0.922 (inactive) | 1.07 | 8790 | 9540 | 0.935 (inactive) | 0.145 |  |
| CCCCC(CC)COC(=O)c1ccccc1O (configuration not stated) |  |  |  | -0.1% (inactive) | -0.3 | -2% (inactive) | 9.8% (inactive) | -7.3% (inactive) | 1.9% (inactive) | 2.2% (inactive) | 50.1% (active) | 14.3% (inactive) |  |  |  |  |  |  | 10 nM (inactive) |
